# Source: PubChem (National Center for Advancing Translational Sciences (NCATS))
# This is a sample that favours compounds with a hit; in the whole collection about 10% have one here.
# JMJD2A Tudor: blocks the human JMJD2A Tudor domain | O75164 | AlphaScreen JMJD2A-Tudor / H3K4me3 peptide binding | Potency, µM (titrated, usually from 114 µM), inactives show top-dose activity change, negative = inhibition, actives largely listed as inhibitors | 390,000 tested, 4.4% active | AID 504339; note: % is set by controls: 0 for no effect and ±100 for the full control effect; nearly all actives have a fitted effect of over 50% in size
# Target sequence (O75164 whole entry, looked up, the tested form may be a part): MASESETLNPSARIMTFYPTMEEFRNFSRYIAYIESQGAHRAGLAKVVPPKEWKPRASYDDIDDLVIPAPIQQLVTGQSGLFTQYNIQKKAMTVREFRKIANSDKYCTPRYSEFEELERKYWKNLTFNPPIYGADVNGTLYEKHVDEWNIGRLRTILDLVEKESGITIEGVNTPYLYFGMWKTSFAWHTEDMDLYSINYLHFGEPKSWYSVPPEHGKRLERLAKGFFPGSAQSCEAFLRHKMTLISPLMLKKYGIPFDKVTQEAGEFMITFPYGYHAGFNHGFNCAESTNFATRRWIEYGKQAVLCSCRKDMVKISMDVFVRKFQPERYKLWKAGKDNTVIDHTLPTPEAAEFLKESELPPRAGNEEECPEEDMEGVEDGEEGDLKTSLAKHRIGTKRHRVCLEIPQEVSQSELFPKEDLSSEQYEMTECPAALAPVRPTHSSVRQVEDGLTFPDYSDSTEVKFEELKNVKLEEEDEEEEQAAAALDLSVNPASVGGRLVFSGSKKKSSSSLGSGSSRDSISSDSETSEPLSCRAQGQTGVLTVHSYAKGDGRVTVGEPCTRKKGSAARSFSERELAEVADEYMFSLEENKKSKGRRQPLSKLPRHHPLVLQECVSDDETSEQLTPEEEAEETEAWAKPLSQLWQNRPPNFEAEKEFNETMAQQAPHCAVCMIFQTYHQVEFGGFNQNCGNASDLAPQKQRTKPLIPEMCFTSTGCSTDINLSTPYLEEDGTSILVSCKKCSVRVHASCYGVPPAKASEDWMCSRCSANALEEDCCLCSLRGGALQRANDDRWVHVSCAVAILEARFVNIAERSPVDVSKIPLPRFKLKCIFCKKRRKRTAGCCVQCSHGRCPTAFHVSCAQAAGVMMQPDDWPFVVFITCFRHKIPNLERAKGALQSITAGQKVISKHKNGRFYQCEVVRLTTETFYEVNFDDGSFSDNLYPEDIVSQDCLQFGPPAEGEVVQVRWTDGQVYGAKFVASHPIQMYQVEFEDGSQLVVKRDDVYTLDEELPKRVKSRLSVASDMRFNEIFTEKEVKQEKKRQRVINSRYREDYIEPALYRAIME
# G9a block: inhibitors of human histone lysine methyltransferase G9a | AID 504332 | G9a H3K9 monomethylation, AlphaScreen, 2 h | Potency, µM (top dose mostly 102 µM), inactives show top-dose activity, negative = inhibition, most hits filed as inhibitors | Q96KQ7 | 350,000 tested, 8.8% active; note: % is set by controls: 0 for no effect and ±100 for the full control effect; nearly all actives have a fitted effect of over 75% in size
#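 AlphaScreen detection with an anti-monomethyl H3K9 antibody quantified product after a 2 h room-temperature reaction containing 500 nM biotinylated H3K9 peptide, 20 µM SAM and 20 nM enzyme, which had been preincubated 15 min with compound.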
# BAZ2B inh: inhibitors of human BAZ2B bromodomain; Potency, µM (top dose mostly 114 µM), without a hit: top-dose activity change, negative = inhibition, most hits filed as inhibitors; AID 504333; AlphaScreen BAZ2B-H3K14Ac peptide displacement; Q9UIF8; 360,000 tested, 4.4% active; note: % is set by controls: 0 for no effect and ±100 for the full control effect; nearly all actives have a fitted effect of over 60% in size
#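 Multi-concentration screen (max 110 uM) measuring displacement of acetylated histone H3 peptide from BAZ2B by AlphaScreen, using 50 nM protein, 50 nM peptide and 10 ug/mL streptavidin donor plus Ni-chelate acceptor beads.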
# HP1b binding inh: blocks HP1-beta chromodomain binding to methylated histone tails. P83916. AlphaScreen HP1-beta / biotin-H3K9me3 peptide binding. Potency, µM (top dose mostly 114 µM), for inactives: at the highest dose activity change, negative = inhibition, actives largely listed as inhibitors. 390,000 tested, 0.56% active. AID 540317; note: nearly all actives have a fitted effect of over 70% in size
#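 HP1-beta protein (50 nM final) preincubated 30 min at room temperature with biotinylated H3(1-18)K9me3 peptide (50 nM) in PBS pH 7.4, 0.01% Tween-20, then compound added for 30 min. AlphaScreen streptavidin donor/nickel chelate acceptor beads (10 ug/mL final), 30 min dark, luminescence read.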
# GLS inh: inhibitors of human glutaminase (GLS) | Potency, µM (highest dose often 45.5 µM), for inactives: at the highest dose activity change, negative = inhibition, actives largely listed as inhibitors | 410,000 tested, 0.21% active | GLS enzymatic activity, qHTS titration; note: % is set by controls: 0 for no effect and ±100 for the full control effect
#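 Compounds were pin-transferred onto hKGA, after which L-glutamine (1 mM solution) and a detection mix of glutamate oxidase, HRP and Amplex Red were added. Initial and 30 min RT fluorescence reads were collected.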
# The depositor's hits bear a star; ? = inconclusive; · = not tested or not shown; [ ] = remark or other dose. Calls come from the whole dose curve; as a rule, active = well fitted curve in the direction sought with a large enough effect; inconclusive = small, poorly fitted or top-dose-only effect, or another doubt; inactive = no such curve, though single readings can be large; an effect the other way counts as inactive or inconclusive. Potency is the fitted concentration of half-maximal effect.
SMILES,JMJD2A Tudor,G9a block,BAZ2B inh,HP1b binding inh,GLS inh
CC(=O)c1c(Nc2ccc3c(c2)OCCO3)oc(C)cc1=O,-16.2%,79.4µM*,-8.9%,19.1%,-2.3%
O=C1NC(=Nc2ccccc2)S/C1=C\C=C\c1ccco1,50.1µM*,?,25.1µM*,?,0.1%
C=CCSC1=N/C(=C\c2ccc(C(=O)O)cc2)C(=O)S1,6.2%,44.7µM*,-29.1%,-5.2%,-4.3%
NC(=O)c1c(N)sc2c1CCCC2,-32.1%,2.51µM*,?,1.8%,8.2%
O=C(N/N=C/c1sc(N2CCOCC2)nc1-c1ccccc1)c1cccc(S(=O)(=O)N2CCOCC2)c1,-11.6%,26.2%[12.7 µM],-10.2%,32.9%,7.7%
O=S(=O)(c1ccc(Br)s1)N1CCN(c2ccc(F)cc2)CC1,-13.6%,39.8µM*,5.6%,-8.2%,7.6%
COc1ccc(C(c2nnnn2C2CCCCC2)N2CCN(C)CC2)c(OC)c1 (stereo unspecified),-2.8%,-37.1%,-10.1%,29.4%,1.6%
CC(=O)N1CCc2cc(S(=O)(=O)CCC(=O)NCc3ccc(Cl)cc3)ccc21,0.7%,-0.8%[59 µM],-3.0%,29.7%,6.6%
CCOC(=O)C1CCCN(c2c(C(=O)c3ccc(C)cc3)cnc3ccc(OCC)cc23)C1 (stereo unspecified),35.5µM*,1.41µM*,50.1µM*,-16.5%,0.8%
O=C(NCCc1ccccc1)c1ccc(Cn2c(SCc3ccccc3F)nc3cccnc32)cc1,-26.1%,1.1%[59 µM],10.2%,49.0%,-1.7%
COCc1nnc(NS(=O)(=O)c2ccc([N+](=O)[O-])cc2)s1,?,?,?,16.0%,7.0%
O=C(C1=C[C@H](c2csc3ccccc23)C[C@H](OCc2ccc(CO)cc2)O1)N1CCN(Cc2ccccc2)CC1,?,-3.7%[12.7 µM],-31.4%,2.5%,0.0%
COc1ccc(C(=O)NC(=S)NCCO)cc1Br,-27.4%,44.7µM*,-2.8%,5.8%,23.4%
CC1Cc2ccccc2N1C(=O)COC(=O)c1n[nH]c(=O)c2ccccc12 (stereo unspecified),-18.2%,-5.5%[12.7 µM],8.9%,19.6%,2.3%
COc1ccc(-c2[nH]c(-c3ccccc3)nc2SCC(=O)Nc2nccs2)cc1,?,11.2µM*,?,-4.1%,-4.9%
Cc1[nH]c2ccccc2c1C(=O)C(=O)NC1CC(=O)N(c2ccc(F)cc2)C1 (stereo unspecified),-11.7%,50.1µM*,-37.6%,15.6%,1.9%
S=c1[nH]nc(CN2CCCCC2)n1-c1ccc(Cl)cc1,5.4%,17.8µM*,-22.3%,32.0%,0.0%
CCOC(=O)c1ccc(S(=O)(=O)N2CCC(N3CCCCC3)CC2)cc1,-3.6%,21.8%,-4.0%,54.2%,-11.2%
Cc1cccc(-n2c(C)c(C)c3c(N)ncnc32)c1,?,50.1µM*,-31.0%,-25.6%,2.6%
Clc1ccc(-c2csc3ncnc(Cl)c23)cc1,7.4%,-5.1%[59 µM],2.7%,44.8%[57 µM],1.9%
COc1cc(/C=N\NC(=O)CNC(=O)C2COc3ccccc3O2)ccc1O (stereo unspecified),-11.3%,15.4%[59 µM],-5.1%,13.9%,28.5%
O=C1CSC(=Nc2ccc(Cl)cc2)N1Cc1ccco1,-5.4%,8.2%[59 µM],1.1%,42.0%,-1.1%
Oc1cccc(Nc2ncnc3c2oc2ccccc23)c1,-27.4%,50.1µM*,?,21.6%,3.1%
COc1cc([N+](=O)[O-])ccc1NC(=O)CN1CCc2cc(OC)c(OC)cc2C1,-35.3%,28.2µM*,-34.9%,-17.1%,0.6%
O=C(Nc1cccc(S(=O)(=O)N2CCCC2)c1)[C@H]1C[C@H](O)[C@@H](CO)O1,·,·,·,·,3.9%
SMILES,JMJD2A Tudor,G9a block,BAZ2B inh,HP1b binding inh,GLS inh
Cc1cc(Cl)c2oc(C(=O)N3CCOCC3)c(C)c2c1,·,·,·,·,3.1%
C=CCNC(=O)COc1cc(C)cc(C)c1C,-14.1%,?,79.4µM*,38.6%,1.6%
Cc1ccc2c(CC(=O)Nc3cccc(Cl)c3C)coc2c1,-16.3%,-17.4%[59 µM],-18.1%,25.1%,-3.5%
Cc1ccc(NC(=O)COc2ccc(C(=O)NCCc3ccccc3)cc2)cc1,?,·,·,7.0%,3.6%
CCNC(=S)NNC(=O)c1cccnc1,-22.1%,24.8%[59 µM],5.8%,23.1%,27.2%
C=CCN1C(=O)C(CC(=O)Nc2ccc(OCCC)cc2)N(CCCN2CCN(Cc3ccccc3)CC2)C1=S (stereo unspecified),?,?,10µM*,-20.9%,0.0%
